# Results published in article PMC7862700, “An all-to-all approach to the identification of sequence-specific readers for epigenetic DNA modifications on cytosine”.
# Columns and labels:
# Experiment in all cases: DAPPL (digital affinity profiling via proximity ligation, sequencing); 10 mM Tris-HCl pH 7.5, 50 mM NaCl, 1 mM DTT, 4% glycerol, room temperature, 30 min; GST-TFs on glutathione beads, 16-mer random dsDNA library, 0.1% formaldehyde crosslink after washing; high values mean tight binding
# FLI1 = molecular target: T1, FLI1 (Homo sapiens, UniProt Q01543 1-452); conditions: protein: recombinant; tags: N-terminal GST; dsDNA, one strand shown
# T1 sequence: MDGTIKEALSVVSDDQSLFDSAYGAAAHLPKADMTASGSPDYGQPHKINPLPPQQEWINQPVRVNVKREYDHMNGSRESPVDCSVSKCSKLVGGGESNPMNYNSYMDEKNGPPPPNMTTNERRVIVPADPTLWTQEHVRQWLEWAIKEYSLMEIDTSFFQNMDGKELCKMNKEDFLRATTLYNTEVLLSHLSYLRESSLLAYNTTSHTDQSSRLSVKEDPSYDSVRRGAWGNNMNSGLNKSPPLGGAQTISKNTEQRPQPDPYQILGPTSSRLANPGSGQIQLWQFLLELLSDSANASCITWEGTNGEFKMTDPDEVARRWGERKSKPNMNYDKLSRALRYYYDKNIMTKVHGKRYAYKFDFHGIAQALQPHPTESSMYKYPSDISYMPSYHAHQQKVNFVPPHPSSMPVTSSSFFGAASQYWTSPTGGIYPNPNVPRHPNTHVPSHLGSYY
# Method in brief: (§1)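 Human transcription factors carrying a GST fusion were produced in yeast, bound to glutathione beads, tagged with DNA barcodes and pooled together with a tag-only sample. Each pool was held with 200 nmole of a random double-stranded 16-mer DNA library in Tris/NaCl/DTT/glycerol buffer for 30 min at room temperature, then washed, crosslinked in 0.1% formaldehyde, proximity-ligated with BsaI/T4 ligase (1 h, 37 °C), PCR-amplified and sequenced on an Illumina NextSeq500. Binding signal is the read frequency of each hexamer for a given factor divided by its frequency in the tag-only sample.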
# ELK1 = molecular target: T2, ELK1 (Homo sapiens, UniProt P19419 1-428); conditions: protein: recombinant; tags: N-terminal GST; dsDNA, one strand shown
# T2 sequence: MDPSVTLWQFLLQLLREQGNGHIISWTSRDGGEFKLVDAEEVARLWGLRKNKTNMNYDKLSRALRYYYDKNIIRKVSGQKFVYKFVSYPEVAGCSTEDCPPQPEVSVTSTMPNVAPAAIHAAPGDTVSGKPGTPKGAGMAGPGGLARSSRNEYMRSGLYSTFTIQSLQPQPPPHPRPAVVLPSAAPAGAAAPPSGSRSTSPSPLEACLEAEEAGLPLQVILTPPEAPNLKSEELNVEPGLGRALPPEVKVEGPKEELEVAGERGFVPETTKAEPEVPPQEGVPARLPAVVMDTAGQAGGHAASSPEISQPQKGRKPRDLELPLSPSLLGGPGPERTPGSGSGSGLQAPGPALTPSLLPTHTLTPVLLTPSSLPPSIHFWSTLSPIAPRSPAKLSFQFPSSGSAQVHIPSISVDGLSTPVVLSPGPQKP
# Method in brief: as §1
# GABPA = molecular target: T3, GABPA (Homo sapiens, UniProt Q06546 1-454); conditions: protein: recombinant; tags: N-terminal GST; dsDNA, one strand shown
# T3 sequence: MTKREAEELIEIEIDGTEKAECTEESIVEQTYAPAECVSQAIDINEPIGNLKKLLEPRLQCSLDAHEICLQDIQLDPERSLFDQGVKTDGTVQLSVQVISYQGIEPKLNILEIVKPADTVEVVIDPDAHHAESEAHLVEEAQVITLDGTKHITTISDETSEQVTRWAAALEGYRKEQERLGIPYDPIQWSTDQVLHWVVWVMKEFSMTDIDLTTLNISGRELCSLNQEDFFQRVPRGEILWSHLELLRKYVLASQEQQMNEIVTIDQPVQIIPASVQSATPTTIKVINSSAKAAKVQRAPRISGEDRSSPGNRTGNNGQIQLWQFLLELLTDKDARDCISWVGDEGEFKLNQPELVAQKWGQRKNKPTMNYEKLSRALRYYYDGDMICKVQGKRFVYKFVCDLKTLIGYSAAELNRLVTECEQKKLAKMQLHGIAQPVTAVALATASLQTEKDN
# Method in brief: as §1
# ERG = molecular target: T4, ERG (Homo sapiens, UniProt P11308 1-479); conditions: protein: recombinant; tags: N-terminal GST; dsDNA, one strand shown
# T4 sequence: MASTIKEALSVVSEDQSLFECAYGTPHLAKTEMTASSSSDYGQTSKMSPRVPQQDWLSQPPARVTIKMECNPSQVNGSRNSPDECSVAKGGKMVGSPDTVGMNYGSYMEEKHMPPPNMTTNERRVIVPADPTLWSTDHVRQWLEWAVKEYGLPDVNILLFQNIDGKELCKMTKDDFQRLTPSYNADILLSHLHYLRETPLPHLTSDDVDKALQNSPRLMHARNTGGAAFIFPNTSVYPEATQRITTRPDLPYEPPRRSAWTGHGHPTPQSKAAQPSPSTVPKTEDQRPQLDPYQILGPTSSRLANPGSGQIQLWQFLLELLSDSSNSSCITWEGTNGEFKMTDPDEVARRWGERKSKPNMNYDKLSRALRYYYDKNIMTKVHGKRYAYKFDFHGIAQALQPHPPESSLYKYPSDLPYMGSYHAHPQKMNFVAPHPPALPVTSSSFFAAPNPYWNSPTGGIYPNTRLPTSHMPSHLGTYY
# Method in brief: as §1
# ELF1 = ELF1 (Homo sapiens, UniProt P32519 1-619); conditions: protein: recombinant; tags: N-terminal GST; dsDNA, one strand shown
# Method in brief: as §1
# EHF = molecular target: T5, EHF (Homo sapiens, UniProt Q9NZC4 1-300); conditions: protein: recombinant; tags: N-terminal GST; dsDNA, one strand shown
# T5 sequence: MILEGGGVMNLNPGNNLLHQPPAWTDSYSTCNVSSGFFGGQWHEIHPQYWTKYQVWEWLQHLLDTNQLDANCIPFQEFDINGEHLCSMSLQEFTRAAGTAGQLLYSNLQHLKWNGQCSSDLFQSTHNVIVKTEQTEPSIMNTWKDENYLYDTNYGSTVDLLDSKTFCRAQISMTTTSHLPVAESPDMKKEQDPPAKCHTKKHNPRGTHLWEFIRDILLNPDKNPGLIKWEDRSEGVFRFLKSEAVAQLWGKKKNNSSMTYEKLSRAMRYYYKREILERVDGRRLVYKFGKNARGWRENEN
# Method in brief: as §1
# SPI1 = SPI1 (Homo sapiens, UniProt P17947 1-270); conditions: protein: recombinant; tags: N-terminal GST; dsDNA, one strand shown
# Method in brief: as §1
# SPIB = SPIB (Homo sapiens, UniProt Q01892 1-262); conditions: protein: recombinant; tags: N-terminal GST; dsDNA, one strand shown
# Method in brief: as §1
# ELK3 = molecular target: T6, ELK3 (Homo sapiens, UniProt P41970 1-407); conditions: protein: recombinant; tags: N-terminal GST; dsDNA, one strand shown
# T6 sequence: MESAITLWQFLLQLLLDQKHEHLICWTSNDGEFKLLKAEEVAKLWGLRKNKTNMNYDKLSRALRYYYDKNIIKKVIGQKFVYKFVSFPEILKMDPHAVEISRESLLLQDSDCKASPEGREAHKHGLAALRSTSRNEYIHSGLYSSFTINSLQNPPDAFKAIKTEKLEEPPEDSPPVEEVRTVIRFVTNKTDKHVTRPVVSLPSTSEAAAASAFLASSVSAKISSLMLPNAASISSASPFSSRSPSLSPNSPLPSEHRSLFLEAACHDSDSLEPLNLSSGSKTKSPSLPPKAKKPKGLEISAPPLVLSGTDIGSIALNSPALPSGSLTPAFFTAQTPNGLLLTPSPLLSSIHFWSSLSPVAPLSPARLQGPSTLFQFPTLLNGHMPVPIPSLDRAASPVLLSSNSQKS
# Method in brief: as §1
# FEV = molecular target: T7, FEV (Homo sapiens, UniProt Q99581 1-238); conditions: protein: recombinant; tags: N-terminal GST; dsDNA, one strand shown
# T7 sequence: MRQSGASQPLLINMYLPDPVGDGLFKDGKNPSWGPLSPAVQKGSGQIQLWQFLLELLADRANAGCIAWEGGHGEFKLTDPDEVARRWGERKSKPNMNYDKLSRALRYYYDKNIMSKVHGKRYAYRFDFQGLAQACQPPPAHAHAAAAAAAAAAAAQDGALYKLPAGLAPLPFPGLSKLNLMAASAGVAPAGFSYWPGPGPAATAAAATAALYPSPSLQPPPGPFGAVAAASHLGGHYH
# Method in brief: as §1
# ETV5 = ETV5 (Homo sapiens, UniProt P41161 1-510); conditions: protein: recombinant; tags: N-terminal GST; dsDNA, one strand shown
# Method in brief: as §1
# HSF1 = HSF1 (Homo sapiens, UniProt Q00613 1-529); conditions: protein: recombinant; tags: N-terminal GST; chain copies: 3; dsDNA, one strand shown
# Method in brief: as §1
# SPIC = molecular target: T8, SPIC (Homo sapiens, UniProt Q8N5J4 1-248); conditions: protein: recombinant; tags: N-terminal GST; dsDNA, one strand shown
# T8 sequence: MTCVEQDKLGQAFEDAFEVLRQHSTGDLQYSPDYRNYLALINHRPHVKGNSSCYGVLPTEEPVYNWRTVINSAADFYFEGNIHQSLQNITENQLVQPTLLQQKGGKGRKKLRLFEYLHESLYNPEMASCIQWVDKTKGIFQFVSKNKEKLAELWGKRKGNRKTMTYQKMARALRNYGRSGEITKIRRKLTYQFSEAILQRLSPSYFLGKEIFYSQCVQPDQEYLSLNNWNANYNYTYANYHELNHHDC
# Method in brief: as §1
# ELF4 = ELF4 (Homo sapiens, UniProt Q99607 1-663); conditions: protein: recombinant; tags: N-terminal GST; dsDNA, one strand shown
# Method in brief: as §1
# ELK4 = molecular target: T9, ELK4 (Homo sapiens, UniProt P28324-2 1-405); conditions: protein: recombinant; tags: N-terminal GST; dsDNA, one strand shown
# T9 sequence: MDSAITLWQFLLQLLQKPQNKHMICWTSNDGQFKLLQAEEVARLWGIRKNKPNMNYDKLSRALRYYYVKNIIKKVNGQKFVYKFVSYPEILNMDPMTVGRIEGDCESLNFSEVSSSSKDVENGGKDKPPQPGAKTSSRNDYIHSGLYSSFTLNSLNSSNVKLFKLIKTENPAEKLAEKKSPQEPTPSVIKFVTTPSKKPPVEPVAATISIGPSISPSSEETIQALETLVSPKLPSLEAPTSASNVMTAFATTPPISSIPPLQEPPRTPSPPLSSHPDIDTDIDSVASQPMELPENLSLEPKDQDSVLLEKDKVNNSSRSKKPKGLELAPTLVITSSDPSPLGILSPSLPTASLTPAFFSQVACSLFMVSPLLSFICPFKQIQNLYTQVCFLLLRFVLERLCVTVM
# Method in brief: as §1
# ETV2 = molecular target: T10, ETV2 (Homo sapiens, UniProt O00321 1-342); conditions: protein: recombinant; tags: N-terminal GST; dsDNA, one strand shown
# T10 sequence: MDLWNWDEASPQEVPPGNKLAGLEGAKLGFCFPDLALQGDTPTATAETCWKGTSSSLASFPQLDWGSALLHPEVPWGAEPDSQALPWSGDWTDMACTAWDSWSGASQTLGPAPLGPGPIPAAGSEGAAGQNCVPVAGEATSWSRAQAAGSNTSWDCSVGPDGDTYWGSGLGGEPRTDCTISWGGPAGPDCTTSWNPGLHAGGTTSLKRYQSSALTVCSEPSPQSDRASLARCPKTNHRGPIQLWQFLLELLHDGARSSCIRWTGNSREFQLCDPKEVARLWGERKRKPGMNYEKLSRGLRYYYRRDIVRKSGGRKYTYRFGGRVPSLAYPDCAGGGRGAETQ
# Method in brief: as §1
# CRX = CRX (Homo sapiens, UniProt O43186 1-299); conditions: protein: recombinant; tags: N-terminal GST; dsDNA, one strand shown
# Method in brief: as §1
# ETV1 = ETV1 (Homo sapiens, UniProt P50549 1-477); conditions: protein: recombinant; tags: N-terminal GST; dsDNA, one strand shown
# Method in brief: as §1
# Chain of SPIB (Q01892 whole entry): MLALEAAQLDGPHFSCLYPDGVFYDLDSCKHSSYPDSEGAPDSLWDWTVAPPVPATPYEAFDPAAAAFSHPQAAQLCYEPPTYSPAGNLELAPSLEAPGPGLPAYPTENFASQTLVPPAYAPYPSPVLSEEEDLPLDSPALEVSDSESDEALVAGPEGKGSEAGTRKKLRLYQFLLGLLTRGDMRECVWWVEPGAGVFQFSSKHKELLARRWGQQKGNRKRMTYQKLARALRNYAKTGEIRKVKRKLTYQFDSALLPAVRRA
# Chain of ELF1 (P32519 whole entry): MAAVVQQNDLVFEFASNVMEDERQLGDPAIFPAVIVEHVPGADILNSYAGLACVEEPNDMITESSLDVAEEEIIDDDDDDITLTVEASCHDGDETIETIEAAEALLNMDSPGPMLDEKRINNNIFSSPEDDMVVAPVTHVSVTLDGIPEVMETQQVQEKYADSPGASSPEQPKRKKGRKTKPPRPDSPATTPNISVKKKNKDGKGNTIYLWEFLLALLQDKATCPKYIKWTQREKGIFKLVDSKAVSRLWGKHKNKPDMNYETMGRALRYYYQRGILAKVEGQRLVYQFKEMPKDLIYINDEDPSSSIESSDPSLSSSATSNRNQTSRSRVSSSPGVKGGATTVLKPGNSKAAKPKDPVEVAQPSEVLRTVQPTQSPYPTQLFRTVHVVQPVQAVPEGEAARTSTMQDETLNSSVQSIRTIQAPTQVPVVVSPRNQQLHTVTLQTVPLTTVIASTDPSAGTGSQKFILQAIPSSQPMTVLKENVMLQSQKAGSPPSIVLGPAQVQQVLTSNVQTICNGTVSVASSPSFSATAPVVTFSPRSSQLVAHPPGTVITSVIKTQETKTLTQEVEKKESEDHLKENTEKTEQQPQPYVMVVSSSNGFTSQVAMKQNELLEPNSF
# Chain of ELF4 (Q99607 whole entry): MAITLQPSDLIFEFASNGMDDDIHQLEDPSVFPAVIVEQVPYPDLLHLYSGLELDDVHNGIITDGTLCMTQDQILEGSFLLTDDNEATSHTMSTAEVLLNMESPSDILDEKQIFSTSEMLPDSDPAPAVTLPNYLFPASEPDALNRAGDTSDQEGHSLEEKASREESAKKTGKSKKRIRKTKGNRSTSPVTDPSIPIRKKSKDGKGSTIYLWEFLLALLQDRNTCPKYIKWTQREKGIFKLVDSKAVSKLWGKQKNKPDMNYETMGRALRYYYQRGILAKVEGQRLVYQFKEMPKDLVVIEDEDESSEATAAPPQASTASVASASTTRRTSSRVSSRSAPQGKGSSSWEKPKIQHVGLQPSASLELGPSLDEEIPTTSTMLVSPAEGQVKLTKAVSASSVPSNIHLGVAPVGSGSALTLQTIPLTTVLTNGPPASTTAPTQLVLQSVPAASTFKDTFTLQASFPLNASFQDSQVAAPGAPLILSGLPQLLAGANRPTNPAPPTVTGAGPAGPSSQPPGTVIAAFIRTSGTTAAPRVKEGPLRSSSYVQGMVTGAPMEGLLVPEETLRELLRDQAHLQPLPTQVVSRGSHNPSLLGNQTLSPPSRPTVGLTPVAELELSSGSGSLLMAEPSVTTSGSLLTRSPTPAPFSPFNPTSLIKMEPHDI
# Chain of CRX (O43186 whole entry): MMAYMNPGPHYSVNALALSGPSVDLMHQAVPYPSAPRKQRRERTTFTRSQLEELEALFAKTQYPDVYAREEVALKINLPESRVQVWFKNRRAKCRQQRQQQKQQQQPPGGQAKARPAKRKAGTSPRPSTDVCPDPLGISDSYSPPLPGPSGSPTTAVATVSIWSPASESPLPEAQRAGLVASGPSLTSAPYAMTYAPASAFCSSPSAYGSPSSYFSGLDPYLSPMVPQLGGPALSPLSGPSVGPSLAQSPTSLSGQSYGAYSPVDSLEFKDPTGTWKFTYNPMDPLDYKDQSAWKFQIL
# Chain of ETV1 (P50549 whole entry): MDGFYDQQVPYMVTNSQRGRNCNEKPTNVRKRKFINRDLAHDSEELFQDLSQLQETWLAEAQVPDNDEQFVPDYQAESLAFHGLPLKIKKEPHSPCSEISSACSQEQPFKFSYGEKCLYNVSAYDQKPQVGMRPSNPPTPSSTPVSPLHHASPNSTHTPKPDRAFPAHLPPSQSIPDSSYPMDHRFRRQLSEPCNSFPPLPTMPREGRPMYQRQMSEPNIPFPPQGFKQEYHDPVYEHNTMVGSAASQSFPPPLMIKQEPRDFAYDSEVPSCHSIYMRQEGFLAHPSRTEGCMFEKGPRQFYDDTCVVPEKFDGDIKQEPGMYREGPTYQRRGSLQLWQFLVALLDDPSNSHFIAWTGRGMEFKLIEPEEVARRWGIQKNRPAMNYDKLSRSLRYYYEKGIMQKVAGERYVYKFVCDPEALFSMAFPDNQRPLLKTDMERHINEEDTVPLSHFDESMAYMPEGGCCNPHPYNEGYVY
# Chain of ETV5 (P41161 whole entry): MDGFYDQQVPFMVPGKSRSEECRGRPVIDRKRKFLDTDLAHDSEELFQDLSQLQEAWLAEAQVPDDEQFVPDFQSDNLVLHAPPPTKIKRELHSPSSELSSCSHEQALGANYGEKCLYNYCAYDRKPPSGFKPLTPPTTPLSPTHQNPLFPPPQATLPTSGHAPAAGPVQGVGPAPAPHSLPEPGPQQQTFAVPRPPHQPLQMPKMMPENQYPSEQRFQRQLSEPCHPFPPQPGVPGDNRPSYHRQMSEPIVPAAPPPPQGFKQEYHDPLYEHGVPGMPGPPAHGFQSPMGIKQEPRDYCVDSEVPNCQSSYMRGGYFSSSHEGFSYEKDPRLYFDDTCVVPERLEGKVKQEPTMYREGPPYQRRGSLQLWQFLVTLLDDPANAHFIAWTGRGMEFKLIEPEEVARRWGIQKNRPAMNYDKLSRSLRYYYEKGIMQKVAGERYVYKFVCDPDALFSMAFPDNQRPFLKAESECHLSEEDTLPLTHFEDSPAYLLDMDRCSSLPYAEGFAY
# Chain of HSF1 (Q00613 whole entry): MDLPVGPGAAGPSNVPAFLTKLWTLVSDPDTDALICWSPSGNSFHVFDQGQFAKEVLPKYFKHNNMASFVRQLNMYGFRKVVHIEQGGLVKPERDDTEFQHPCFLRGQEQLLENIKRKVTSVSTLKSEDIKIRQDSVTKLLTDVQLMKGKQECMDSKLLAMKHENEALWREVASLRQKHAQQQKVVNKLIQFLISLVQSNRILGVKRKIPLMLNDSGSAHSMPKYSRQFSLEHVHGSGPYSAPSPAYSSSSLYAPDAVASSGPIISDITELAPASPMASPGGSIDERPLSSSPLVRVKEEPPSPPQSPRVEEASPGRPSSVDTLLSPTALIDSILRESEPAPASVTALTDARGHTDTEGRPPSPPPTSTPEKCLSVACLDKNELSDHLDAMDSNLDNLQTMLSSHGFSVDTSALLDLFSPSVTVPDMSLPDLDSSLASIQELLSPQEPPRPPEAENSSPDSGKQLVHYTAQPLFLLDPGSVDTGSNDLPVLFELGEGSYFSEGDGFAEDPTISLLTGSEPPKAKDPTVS
sequence,measurement,setting,value
GATACT,binding signal,FLI1,"1.14 fold enrichment (6-mer frequency, TF over GST control)"
same,binding signal,ELK1,"1.01 fold enrichment (6-mer frequency, TF over GST control)"
same,binding signal,GABPA,"1.2 fold enrichment (6-mer frequency, TF over GST control)"
same,binding signal,ERG,"1.21 fold enrichment (6-mer frequency, TF over GST control)"
same,binding signal,ELF1,"1.1 fold enrichment (6-mer frequency, TF over GST control)"
same,binding signal,EHF,"1.21 fold enrichment (6-mer frequency, TF over GST control)"
same,binding signal,SPI1,"1.12 fold enrichment (6-mer frequency, TF over GST control)"
same,binding signal,SPIB,"1.16 fold enrichment (6-mer frequency, TF over GST control)"
same,binding signal,ELK3,"1.09 fold enrichment (6-mer frequency, TF over GST control)"
same,binding signal,FEV,"1.1 fold enrichment (6-mer frequency, TF over GST control)"
same,binding signal,ETV5,"1.07 fold enrichment (6-mer frequency, TF over GST control)"
same,binding signal,HSF1,"1.07 fold enrichment (6-mer frequency, TF over GST control)"
same,binding signal,SPIC,"1.05 fold enrichment (6-mer frequency, TF over GST control)"
same,binding signal,ELF4,"1.18 fold enrichment (6-mer frequency, TF over GST control)"
same,binding signal,ELK4,"1.18 fold enrichment (6-mer frequency, TF over GST control)"
same,binding signal,ETV2,"1.02 fold enrichment (6-mer frequency, TF over GST control)"
same,binding signal,CRX,"1.07 fold enrichment (6-mer frequency, TF over GST control)"
same,binding signal,ETV1,"1.1 fold enrichment (6-mer frequency, TF over GST control)"
